Screen size: about 5,600 compounds; about 150 (2.7%) showed an effect of 50% or more. The sample as a whole holds a higher share of strong results than the screen did.
What was measured:
[1] = target: T1, Protein deacetylase HDAC6 (Homo sapiens) (UniProt Q9UBN7); settings: at 10 µM
T1 sequence (whole entry): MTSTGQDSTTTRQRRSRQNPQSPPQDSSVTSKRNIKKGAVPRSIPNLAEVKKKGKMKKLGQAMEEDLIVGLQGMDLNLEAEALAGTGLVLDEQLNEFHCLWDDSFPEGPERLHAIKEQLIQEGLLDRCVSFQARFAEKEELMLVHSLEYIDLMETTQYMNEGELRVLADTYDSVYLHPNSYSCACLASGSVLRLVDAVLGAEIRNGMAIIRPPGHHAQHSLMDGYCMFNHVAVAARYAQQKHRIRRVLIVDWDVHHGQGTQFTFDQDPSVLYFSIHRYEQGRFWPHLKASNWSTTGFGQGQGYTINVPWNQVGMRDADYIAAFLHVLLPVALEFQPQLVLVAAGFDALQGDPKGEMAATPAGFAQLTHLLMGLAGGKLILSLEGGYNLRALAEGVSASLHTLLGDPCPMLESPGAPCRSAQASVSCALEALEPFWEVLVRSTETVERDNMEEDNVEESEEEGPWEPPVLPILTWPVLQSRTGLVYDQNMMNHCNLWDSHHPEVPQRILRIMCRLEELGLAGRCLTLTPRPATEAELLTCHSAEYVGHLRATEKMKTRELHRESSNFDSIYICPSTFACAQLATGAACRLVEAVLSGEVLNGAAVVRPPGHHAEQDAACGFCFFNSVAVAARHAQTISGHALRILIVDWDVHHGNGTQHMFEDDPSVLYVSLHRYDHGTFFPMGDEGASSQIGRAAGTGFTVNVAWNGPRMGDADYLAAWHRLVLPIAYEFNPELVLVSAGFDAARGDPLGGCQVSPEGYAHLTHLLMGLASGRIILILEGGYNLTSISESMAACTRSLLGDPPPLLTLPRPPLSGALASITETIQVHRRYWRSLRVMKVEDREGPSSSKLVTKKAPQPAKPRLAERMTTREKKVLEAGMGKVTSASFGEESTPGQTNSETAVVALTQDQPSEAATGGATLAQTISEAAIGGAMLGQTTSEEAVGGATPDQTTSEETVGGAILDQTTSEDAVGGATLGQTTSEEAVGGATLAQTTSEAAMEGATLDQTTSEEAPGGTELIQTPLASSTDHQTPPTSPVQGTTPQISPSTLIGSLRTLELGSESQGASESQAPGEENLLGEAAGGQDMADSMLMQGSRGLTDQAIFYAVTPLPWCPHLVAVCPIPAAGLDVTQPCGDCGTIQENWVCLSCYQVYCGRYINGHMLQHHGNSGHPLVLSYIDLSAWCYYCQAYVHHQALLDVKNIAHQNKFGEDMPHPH

[2] = target: Protein deacetylase HDAC6 (Homo sapiens) (UniProt Q9UBN7); settings: at 10 µM; remark: listed apart in the source

Compound	inhibition [1] [%]	inhibition [2] [%]
SPIRAMYCIN, CHEMBL6195749	–	-1.63
CCc1ccc(/C=C2/SC(=S)NC2=O)cc1	16.7	–
Nc1c2ccccc2nc2ccccc12	4.21	–
O=C(O)C(O)Cc1ccc(O)c(O)c1 (configuration not stated)	6.01	–
Cc1cc(-c2nc(-c3ccc(OC(F)(F)F)cc3)no2)nn1Cc1ccnc(N2CCN(C3CC3)CC2)c1	-4.46	–
COc1ccc(-c2oc3c(CC=C(C)C)c(O)cc(O)c3c(=O)c2O)cc1	6.17	–
O=C(/C=C/c1cccc(S(=O)(=O)Nc2ccccc2)c1)NO	97.7	–
FC(F)(F)c1cc(NC(=S)Nc2ccc(Br)cc2-c2nnn[nH]2)cc(C(F)(F)F)c1	67.5	–
COc1ccc(C(=O)c2ccc(C)cc2)c(O)c1	5.59	–
O=C(Nc1ccccc1)c1cc([N+](=O)[O-])ccc1Cl	-4.52	–
Nc1nncs1	60.9	–
CC[N+](CC)(CC)CCOc1ccc(/C=C/c2ccccc2)cc1	-3.25	–
O=C1Nc2c(ccc(Cl)c2Cl)/C1=N\O	1.23	–
O=C(CCCCCCC(=O)Nc1cccnc1)NO	98.1	–
O=C(/C=C/c1ccc(O)c(O)c1)OCCc1ccccc1	13.8	–
Oc1cccc(O)c1	5.02	–

Compound	inhibition [1] [%]	inhibition [2] [%]
CC/C(=C(\c1ccc(OCCN(C)C)cc1)c1cccc(O)c1)c1ccccc1	-4.47	–
Cc1cc(C(=O)N2Cc3cnn(C)c3Nc3ccccc32)ccc1CNC(=O)N1CCC[C@H]1C(=S)N1CCCN(C)CC1	-1.87	–
Cc1nc2ccccc2c(-c2ccc3c4c(ccnc24)CCO3)c1[C@H](OC(C)(C)C)C(=O)O	-1.87	–
O=C(O)[C@H](Cc1c[nH]c2ccccc12)N1C(=O)c2ccccc2C1=O	3.67	–
CC(C)C[C@H](NC(=O)OCC1c2ccccc2-c2ccccc21)C(=O)O	-7.02	–
CCNC(=O)CC[C@@H](N)C(=O)O	-3.08	–
CC(C)Oc1ccc(Cc2ccc(NC3=NCCN3)cc2)cc1	18.9	–
COc1cc2nc(C3CC3)nc(N3CCN(c4ccccc4OC)CC3)c2cc1OC	0	–
Cc1cc(C)cc(NC(=O)Nc2ccc(OS(N)(=O)=O)cc2)c1	76.1	–
COc1cc2nc(N3CCN(C(=O)C4COc5ccccc5O4)CC3)nc(N)c2cc1OC (configuration not stated)	-3.15	–
O=Cc1ccc(CO)o1	-2.99	–
N[C@@H](CCC(=O)O)C(=O)O	-3.62	–
CCCCOCCOc1nc(-c2ccc(C(=O)O)c(F)c2)sc1C	0.11	–
COc1ccc(-c2cc(=O)c3c(OC)c(OC)c(OC)c(OC)c3o2)cc1OC	-7.64	–
NCCNc1ccc(NCCN)c2c1C(=O)c1ccncc1C2=O	62.5	–
O=C(/C=C/c1ccccc1)NC(NC(=S)Nc1ccc(Cl)cc1)C(Cl)(Cl)Cl (configuration not stated)	-0.27	–
